Drawing on ChEMBL document CHEMBL1961873, “Compounds: GSK PKIS; Assays: Nanosyn kinase panel” (2012), this text covers inhibition for six compounds.

Experiment [1] has as its target RAC-alpha serine/threonine-protein kinase (Homo sapiens) (UniProt P31749). Conditions: at 0.1 µM.
The target is the same in experiment [2]. As to conditions: at 1 µM.
Experiment [3] addresses RAC-beta serine/threonine-protein kinase (Homo sapiens) (UniProt P31751). Conditions: at 0.1 µM.
Experiment [4] shares this target. As to conditions: at 1 µM.
Experiment [5] deals with RAC-gamma serine/threonine-protein kinase (Homo sapiens) (UniProt Q9Y243). As to conditions: at 0.1 µM.
The target is the same in experiment [6]. Conditions: at 1 µM.
The target in experiment [7] is G protein-coupled receptor kinase 6 (Homo sapiens) (UniProt P43250). Conditions: at 0.1 µM.
For experiment [8] the target is unchanged. Conditions: at 1 µM.
The target of experiment [9] is T1, Rhodopsin kinase GRK7 (Homo sapiens) (UniProt Q8WTQ7).
T1 sequence (whole entry): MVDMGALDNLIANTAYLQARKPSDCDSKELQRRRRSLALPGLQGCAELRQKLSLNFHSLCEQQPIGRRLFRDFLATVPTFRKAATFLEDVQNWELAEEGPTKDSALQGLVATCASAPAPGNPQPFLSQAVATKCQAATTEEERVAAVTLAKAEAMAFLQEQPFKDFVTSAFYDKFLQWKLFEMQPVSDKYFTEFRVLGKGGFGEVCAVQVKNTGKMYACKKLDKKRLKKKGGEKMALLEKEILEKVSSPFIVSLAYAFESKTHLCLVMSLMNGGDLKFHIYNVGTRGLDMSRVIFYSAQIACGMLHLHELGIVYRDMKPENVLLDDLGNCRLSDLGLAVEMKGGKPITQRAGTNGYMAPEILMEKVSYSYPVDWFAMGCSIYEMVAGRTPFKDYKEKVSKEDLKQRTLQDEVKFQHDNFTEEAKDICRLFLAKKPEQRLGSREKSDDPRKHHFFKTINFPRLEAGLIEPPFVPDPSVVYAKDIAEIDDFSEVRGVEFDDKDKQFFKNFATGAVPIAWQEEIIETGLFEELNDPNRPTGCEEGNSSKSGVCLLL
Conditions: at 0.1 µM.

Experiment [10] has as its target T1, Rhodopsin kinase GRK7 (Homo sapiens). Conditions: at 1 µM.
In experiment [11] the target is Serine/threonine-protein kinase MRCK alpha (Homo sapiens) (UniProt Q5VT25). Conditions: at 0.1 µM.
For experiment [12] the target is unchanged. Conditions: at 1 µM.
Experiment [13] addresses Serine/threonine-protein kinase MRCK beta (Homo sapiens) (UniProt Q9Y5S2). Conditions: at 0.1 µM.
Experiment [14] has the same target. As to conditions: at 1 µM.
Experiment [15] has as its target Ribosomal protein S6 kinase alpha-5 (Homo sapiens) (UniProt O75582). Conditions: at 0.1 µM.
Experiment [16] shares this target. As to conditions: at 1 µM.
For experiment [17], the target named is Ribosomal protein S6 kinase alpha-4 (Homo sapiens) (UniProt O75676). As to conditions: at 0.1 µM.
For experiment [18] the target is unchanged. As to conditions: at 1 µM.
The target in experiment [19] is Ribosomal protein S6 kinase beta-1 (Homo sapiens) (UniProt P23443). Conditions: at 0.1 µM.
The target is the same in experiment [20]. As to conditions: at 1 µM.

Sequence of Serine/threonine-protein kinase MRCK alpha (Homo sapiens) (Q5VT25 whole entry): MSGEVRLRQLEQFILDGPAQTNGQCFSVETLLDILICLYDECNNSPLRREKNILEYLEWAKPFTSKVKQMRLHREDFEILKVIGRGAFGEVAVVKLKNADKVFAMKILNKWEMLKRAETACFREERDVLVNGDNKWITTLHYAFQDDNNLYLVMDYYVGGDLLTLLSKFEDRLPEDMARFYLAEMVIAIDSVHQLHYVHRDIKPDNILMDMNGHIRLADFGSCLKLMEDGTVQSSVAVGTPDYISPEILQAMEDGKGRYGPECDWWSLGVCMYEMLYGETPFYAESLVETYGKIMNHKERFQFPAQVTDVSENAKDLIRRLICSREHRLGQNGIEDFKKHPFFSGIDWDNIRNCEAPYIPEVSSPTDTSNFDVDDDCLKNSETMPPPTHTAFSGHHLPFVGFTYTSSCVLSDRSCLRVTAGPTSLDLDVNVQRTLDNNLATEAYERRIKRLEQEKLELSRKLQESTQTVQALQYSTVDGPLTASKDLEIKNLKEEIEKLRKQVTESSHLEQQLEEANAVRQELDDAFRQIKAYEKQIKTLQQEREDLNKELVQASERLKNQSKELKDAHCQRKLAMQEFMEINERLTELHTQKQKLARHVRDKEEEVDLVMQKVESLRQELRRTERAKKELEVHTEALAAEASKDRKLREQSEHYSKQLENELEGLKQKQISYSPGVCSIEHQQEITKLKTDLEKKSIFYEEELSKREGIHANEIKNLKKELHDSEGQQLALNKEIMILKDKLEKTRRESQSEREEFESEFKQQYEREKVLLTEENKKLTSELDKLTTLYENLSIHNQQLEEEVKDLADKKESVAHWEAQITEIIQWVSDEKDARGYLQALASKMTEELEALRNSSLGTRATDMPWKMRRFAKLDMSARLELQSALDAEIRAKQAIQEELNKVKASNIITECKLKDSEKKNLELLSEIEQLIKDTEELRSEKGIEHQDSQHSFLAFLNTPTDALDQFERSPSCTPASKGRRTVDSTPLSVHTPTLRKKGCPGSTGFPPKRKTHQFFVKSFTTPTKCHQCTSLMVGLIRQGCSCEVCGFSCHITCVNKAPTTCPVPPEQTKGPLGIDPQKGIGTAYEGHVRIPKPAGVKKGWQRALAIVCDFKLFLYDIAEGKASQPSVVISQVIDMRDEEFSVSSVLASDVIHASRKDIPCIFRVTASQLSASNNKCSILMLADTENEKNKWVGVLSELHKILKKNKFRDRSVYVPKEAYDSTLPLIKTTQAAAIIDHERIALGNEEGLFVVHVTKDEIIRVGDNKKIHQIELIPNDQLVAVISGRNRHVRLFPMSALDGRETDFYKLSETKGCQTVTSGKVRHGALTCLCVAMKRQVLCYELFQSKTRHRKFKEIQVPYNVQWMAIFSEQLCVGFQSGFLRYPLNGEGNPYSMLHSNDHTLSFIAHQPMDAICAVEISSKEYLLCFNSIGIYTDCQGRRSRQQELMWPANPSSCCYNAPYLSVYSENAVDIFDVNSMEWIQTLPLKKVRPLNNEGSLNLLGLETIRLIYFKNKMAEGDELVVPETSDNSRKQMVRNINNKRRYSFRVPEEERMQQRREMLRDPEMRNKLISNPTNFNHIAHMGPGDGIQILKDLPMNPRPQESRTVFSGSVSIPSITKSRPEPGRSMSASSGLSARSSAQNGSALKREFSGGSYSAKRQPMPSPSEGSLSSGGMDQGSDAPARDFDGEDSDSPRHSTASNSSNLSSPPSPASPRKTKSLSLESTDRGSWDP
Sequence of RAC-alpha serine/threonine-protein kinase (Homo sapiens) (P31749 whole entry): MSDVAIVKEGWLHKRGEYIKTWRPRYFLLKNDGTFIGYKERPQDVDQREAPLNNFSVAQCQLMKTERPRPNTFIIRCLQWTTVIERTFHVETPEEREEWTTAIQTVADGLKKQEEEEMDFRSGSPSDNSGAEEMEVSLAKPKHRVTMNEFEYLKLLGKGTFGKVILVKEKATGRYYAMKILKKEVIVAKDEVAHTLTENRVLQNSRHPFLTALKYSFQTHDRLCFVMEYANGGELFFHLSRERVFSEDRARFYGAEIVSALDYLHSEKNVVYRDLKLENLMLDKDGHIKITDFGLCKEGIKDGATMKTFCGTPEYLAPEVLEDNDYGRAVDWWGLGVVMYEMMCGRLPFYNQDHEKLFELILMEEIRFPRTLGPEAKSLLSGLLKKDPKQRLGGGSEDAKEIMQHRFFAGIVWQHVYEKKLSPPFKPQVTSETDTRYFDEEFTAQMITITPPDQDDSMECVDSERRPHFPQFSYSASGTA
Sequence of G protein-coupled receptor kinase 6 (Homo sapiens) (P43250 whole entry, looked up): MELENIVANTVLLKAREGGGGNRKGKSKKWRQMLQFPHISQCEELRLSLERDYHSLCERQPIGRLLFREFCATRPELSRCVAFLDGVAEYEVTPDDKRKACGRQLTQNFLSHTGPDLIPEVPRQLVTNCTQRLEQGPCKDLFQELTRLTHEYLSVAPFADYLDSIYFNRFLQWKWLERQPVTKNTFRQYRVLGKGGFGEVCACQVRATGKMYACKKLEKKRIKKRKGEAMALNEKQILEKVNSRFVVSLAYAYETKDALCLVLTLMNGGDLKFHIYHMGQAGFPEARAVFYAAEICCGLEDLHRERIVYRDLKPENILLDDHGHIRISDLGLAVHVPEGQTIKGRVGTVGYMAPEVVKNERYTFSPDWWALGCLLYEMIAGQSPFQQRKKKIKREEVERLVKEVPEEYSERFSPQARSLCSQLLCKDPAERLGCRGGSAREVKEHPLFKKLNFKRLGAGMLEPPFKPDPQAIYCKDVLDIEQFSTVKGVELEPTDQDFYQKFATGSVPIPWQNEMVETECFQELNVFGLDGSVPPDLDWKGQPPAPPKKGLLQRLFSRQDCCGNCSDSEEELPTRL
Sequence of Ribosomal protein S6 kinase alpha-5 (Homo sapiens) (O75582 whole entry, looked up): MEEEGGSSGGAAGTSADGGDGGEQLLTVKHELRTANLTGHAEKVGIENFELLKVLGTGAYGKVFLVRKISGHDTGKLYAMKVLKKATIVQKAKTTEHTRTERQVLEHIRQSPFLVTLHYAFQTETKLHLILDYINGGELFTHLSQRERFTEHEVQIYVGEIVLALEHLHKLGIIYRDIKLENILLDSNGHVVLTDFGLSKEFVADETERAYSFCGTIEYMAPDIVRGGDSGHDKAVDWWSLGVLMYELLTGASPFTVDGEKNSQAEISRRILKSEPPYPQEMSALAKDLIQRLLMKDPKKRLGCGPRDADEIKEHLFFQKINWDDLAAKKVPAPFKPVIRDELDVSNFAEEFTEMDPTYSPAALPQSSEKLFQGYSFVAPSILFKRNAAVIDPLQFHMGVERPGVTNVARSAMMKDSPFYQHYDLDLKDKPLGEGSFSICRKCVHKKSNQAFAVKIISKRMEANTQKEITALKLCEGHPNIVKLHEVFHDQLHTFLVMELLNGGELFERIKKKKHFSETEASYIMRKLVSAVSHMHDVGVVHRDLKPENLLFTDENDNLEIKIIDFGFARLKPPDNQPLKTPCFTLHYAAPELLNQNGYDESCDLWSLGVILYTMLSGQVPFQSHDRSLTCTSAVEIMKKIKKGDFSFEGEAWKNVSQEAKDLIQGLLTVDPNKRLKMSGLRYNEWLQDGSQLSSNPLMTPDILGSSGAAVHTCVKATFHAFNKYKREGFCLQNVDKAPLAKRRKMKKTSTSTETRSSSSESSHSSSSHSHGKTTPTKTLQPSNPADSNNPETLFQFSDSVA
Sequence of RAC-beta serine/threonine-protein kinase (Homo sapiens) (P31751 whole entry): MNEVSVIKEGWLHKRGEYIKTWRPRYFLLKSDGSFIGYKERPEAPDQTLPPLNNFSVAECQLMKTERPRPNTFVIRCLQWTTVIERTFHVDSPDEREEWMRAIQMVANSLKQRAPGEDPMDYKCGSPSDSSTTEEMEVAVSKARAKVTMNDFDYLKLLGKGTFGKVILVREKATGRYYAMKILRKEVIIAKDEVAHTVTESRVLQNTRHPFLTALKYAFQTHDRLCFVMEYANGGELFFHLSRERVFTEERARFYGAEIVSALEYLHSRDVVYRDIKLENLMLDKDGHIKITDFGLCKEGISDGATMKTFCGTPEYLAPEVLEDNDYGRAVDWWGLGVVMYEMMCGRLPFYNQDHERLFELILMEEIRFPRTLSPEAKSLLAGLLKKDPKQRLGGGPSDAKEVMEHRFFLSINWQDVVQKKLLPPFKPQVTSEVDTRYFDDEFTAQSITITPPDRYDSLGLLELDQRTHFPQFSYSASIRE
Sequence of Ribosomal protein S6 kinase beta-1 (Homo sapiens) (P23443 whole entry, looked up): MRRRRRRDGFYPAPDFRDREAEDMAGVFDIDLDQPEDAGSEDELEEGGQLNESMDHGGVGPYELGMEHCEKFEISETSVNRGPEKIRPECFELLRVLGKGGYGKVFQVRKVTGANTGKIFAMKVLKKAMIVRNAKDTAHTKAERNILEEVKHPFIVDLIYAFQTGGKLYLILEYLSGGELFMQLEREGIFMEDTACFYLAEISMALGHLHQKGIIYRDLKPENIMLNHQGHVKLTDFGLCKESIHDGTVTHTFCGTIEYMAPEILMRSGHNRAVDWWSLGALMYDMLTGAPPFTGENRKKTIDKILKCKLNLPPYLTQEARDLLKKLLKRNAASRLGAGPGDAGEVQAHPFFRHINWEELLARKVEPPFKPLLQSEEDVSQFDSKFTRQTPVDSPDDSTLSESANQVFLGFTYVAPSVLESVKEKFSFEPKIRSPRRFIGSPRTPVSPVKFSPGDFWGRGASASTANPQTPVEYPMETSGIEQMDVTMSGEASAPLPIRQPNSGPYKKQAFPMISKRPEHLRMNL
Sequence of RAC-gamma serine/threonine-protein kinase (Homo sapiens) (Q9Y243 whole entry): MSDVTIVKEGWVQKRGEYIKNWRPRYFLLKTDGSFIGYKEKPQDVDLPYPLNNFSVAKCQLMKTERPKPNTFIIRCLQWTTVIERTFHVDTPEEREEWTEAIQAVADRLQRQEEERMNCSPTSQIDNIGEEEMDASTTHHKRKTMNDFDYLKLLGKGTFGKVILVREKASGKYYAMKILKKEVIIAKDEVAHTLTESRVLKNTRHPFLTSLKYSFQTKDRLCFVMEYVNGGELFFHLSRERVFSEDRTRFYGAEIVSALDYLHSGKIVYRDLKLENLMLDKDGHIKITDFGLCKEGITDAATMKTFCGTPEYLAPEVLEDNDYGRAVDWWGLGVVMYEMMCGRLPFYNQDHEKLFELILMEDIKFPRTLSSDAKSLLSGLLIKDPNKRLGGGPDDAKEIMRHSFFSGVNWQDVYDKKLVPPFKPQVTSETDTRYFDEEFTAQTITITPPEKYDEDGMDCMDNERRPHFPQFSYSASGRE

As to `NS(=O)(=O)c1ccc(Nc2cc(-c3ccc(O)c(F)c3)n[nH]2)cc1`, the inhibition (usually the drop in the measured response relative to a control, in per cent) in experiment [1] was -3.05%; in experiment [2] it was -2.1%; in [3] it was -3.37%; in [4], -1.69%; in [5], -3.06%; in experiment [6], -2.28%. For the same compound, the inhibition is -2.35% in experiment [7]; -0.57% in [8]; -9.14% in [9]; -0.64% in experiment [10]; -0.79% in experiment [11]; 0.17% in experiment [12]. In addition, the inhibition in experiment [13] is 0.18%; in experiment [14], 0.15%; in experiment [15], -1.17%; in [16], 8.77%; in experiment [17] it was -0.21%; in [18] it was 8.93%. In addition, the inhibition in [19] is -2.09%; in [20], 4.29%.

On to `O=C(Nc1ccc(Oc2ccc3[nH]c(NC(=O)c4ccccc4)nc3c2)cc1)Nc1cc(C(F)(F)F)ccc1F`, for which the inhibition in [1] is -0.2%; in experiment [2], 1.04%; in [3], 1.71%; in [4], 1.18%; in [5], 1.05%; in [6], 1.51%. For the same compound, the inhibition was 2.58% in [7]; 4.7% in [8]; 0.51% in [9]; -2.78% in [10]; -0.69% in experiment [11]; 1% in experiment [12]. The inhibition in experiment [13] was -0.31%; in [14], -0.22%; in experiment [15], 4.16%; in [16], 5.67%; in experiment [17] it was 2.16%; in [18], 3.01%. The inhibition in experiment [19] is 5.73%; in experiment [20] it was 36.4%.

For the compound `Fc1ccc(-c2ncn(CCCN3CCOCC3)c2-c2ccncc2)cc1`, the inhibition was 0.28% in [1]; -0.27% in experiment [2]; 0.74% in experiment [3]; 0.26% in [4]; -0.68% in experiment [5]; 1.2% in [6]. Further, the inhibition in experiment [7] is -3.25%; in experiment [8], -1.04%; in experiment [9] it was -1.98%; in experiment [10] it was 3.1%; in experiment [11], 1.19%; in experiment [12], 1.33%. Further, the inhibition in experiment [13] is 0.96%; in experiment [14], 2.08%; in [15], 0.01%; in experiment [16] it was -0.79%; in experiment [17], 0.3%; in experiment [18], 0.33%. The inhibition was 0.29% in experiment [19] and -0.43% in [20].

In the case of `CN1CCN(CCCNc2nc3ccc(Oc4ccc(NC(=O)Nc5cc(C(F)(F)F)ccc5F)cc4)cc3[nH]2)CC1`, the inhibition in experiment [1] is -3.71%; in [2], -3.59%; in [3], -3.19%; in [4], -0.85%; in experiment [5], -3.05%; in [6], -2.98%. The inhibition in [7] is 0.32%; in [8] it was -5.54%; in experiment [9] it was 1.12%; in [10], -3.95%; in [11], 1.76%; in [12], -0.74%. Further, the inhibition in [13] was 2.45%; in [14], 2.84%; in experiment [15], 1.13%; in experiment [16], -0.08%; in [17], 1.93%; in experiment [18], 2.99%. Also, the results for the inhibition in experiment [19] and in experiment [20] were 1.14% and 4.19%, respectively.

In the case of `C#Cc1cccc(Nc2ncnc3ccc(OCCCCNCCS(C)(=O)=O)cc23)c1`, the inhibition was -2.83% in experiment [1]; -3.06% in [2]; -0.89% in experiment [3]; -2.09% in experiment [4]; -1.57% in [5]; -0.78% in experiment [6]. For the same compound, the inhibition in [7] is 7.52%; in experiment [8], 6.6%; in experiment [9], 4.84%; in experiment [10] it was 8.97%; in experiment [11] it was -0.05%; in experiment [12], 7.35%. Moreover, the inhibition in experiment [13] came out at 0.55%; in experiment [14], 1.44%; in [15], 2.74%; in experiment [16], 1.8%; in experiment [17], 3.12%; in [18], 3.4%. Further, the inhibition in [19] worked out at 2.59%; in experiment [20], 3.29%.

For the compound `C[C@@H](Oc1cc(-n2cnc3ccc(OCC4CCN(C)CC4)cc32)sc1C(N)=O)c1ccccc1Cl`, the inhibition in experiment [1] was found to be 0.75%; in [2], 0.38%; in experiment [3], 1.73%; in [4] it was 2.79%; in experiment [5] it was 0.98%; in experiment [6], 3.81%. Also, the inhibition in experiment [7] stood at 4.28%; in [8], 9.48%; in experiment [9], 10.8%; in experiment [10], 9.71%; in experiment [11], 3.98%; in [12], 9.1%. The inhibition stood at 1.18% in experiment [13]; 1.35% in experiment [14]; 4.97% in [15]; 7.75% in experiment [16]; 3.23% in [17]; 7.58% in experiment [18]. Further, the inhibition was 2.88% in [19] and 6.79% in experiment [20].
